# GC-B act – GC-B (human) receptor activation. P20594. HEK293-GC-B cells, CNP EC30, cGMP TR-FRET; 0% at EC30 CNP, 100% saturating CNP. activation, % at 10 µM. hit rate 0.11% among 370,000. AID 1920062;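 active = activation at 10 µM reaching about 35% in either raw or pattern-adjusted values, limit read from the data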
# ADAM17 inh – inhibitors of human ADAM17; recombinant ADAM17, EDANS/DABCYL FRET peptide cleavage; inhibition, % at 6.95 µM; hit rate 0.83% among 370,000; AID 720648;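 active = inhibition above the mean of compounds lying between control limits plus 3 SD, set per campaign, cut at about 8.5% in these data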;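 note: 0% = DMSO-only wells as the low control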
# Target sequence (P78536 215-824 limits assumed): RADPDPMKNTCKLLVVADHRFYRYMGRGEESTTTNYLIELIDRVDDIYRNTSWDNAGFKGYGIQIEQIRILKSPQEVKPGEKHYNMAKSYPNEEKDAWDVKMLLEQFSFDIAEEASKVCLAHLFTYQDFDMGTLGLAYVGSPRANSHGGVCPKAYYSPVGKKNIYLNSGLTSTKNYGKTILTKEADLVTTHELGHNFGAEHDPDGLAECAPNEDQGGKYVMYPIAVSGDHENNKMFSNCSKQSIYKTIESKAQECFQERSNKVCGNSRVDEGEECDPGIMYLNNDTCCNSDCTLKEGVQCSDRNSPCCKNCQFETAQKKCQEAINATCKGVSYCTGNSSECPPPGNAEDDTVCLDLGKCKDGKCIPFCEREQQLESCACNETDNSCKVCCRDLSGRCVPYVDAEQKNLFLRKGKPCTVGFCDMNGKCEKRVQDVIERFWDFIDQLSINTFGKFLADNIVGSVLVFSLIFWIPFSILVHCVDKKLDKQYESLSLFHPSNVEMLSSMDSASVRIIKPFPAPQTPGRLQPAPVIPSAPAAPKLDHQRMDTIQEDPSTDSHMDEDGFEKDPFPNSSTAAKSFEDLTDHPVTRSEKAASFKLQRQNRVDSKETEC
# ADAM10 inh – inhibits human ADAM10. inhibition, % at 7 µM. recombinant ADAM10, EDANS/DABCYL FRET peptide cleavage, 3 h. hit rate 0.62% among 370,000. O14672;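 active = inhibition above a per-campaign cutoff equal to the mean of compounds falling between control-based bounds plus 3 SD, cut at about 20% in these data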;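 note: 0% = DMSO wells while the 100% control is not disclosed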
# GC-A act – GC-A (human) enzyme activation; P16066; activation, % at 10 µM; HEK293 GC-A cells, cGMP TR-FRET, EC30 ANP; 0% at EC30 ANP, 100% saturating ANP; hit rate 0.14% among 370,000; in the data active = activation above about 40%
# An asterisk follows results filed as active; i = inactive. Rows were chosen to be rich in hits. Some 1.3% of all compounds tested hit in one or more screens of this group.
SMILES,GC-B act,ADAM17 inh,ADAM10 inh,GC-A act
CCOC(=O)Cc1cc(=O)n2[nH]c(C)c(-c3ccc(Cl)cc3)c2n1,45*,-20,-64,44*
C#CCOCCOCCOCCNc1nc(N2CCN(C(=O)[C@H]([C@@H](C)O)n3cc(CCCCN)nn3)CC2)nc(N2CCN(C(=O)[C@H](C)n3cc(CCC(=O)O)nn3)CC2)n1,6,-2,3,5
CC(C)C[C@H](NC1(C(=O)NC2CCCCC2)CCCCC1)C(=O)NCCc1c[nH]c2ccccc12,-9,-1,4,-2
COC(=O)c1ccc(Cn2c(C)c(C(=O)NCc3cccc(C(F)(F)F)c3)sc2=O)o1,-1,-2,0,-4
CCn1nc(C)cc1-c1nnc(Sc2ncc([N+](=O)[O-])s2)n1C,-1,-2,-1,-7
Cc1ccc(S(=O)(=O)N2CCCCC2)cc1C(=O)Nc1ccccn1,0,-5,-5,0
Cc1ccc(NC2=NC(c3ccccc3)n3c(nc(C)cc3=O)N2)c(C)c1 (centres undefined),38*,-1,-9,29
CC1(C(=O)NS(=O)(=O)c2ccccc2)CCN1C(=O)Cc1ccc(Cl)cc1Cl (centres undefined),0,2,6,2
CCC12CN(C(=O)c3ccc(OC)cc3)CC(CC)(CN(C(=O)c3ccc(OC)cc3)C1)C2=O,75*,-4,-10,-4
CC(Sc1ccc(Cl)cc1)C(=O)NCC(c1ccco1)N1CCCCC1 (centres undefined),1,-2,-4,-6
Cc1ccc(CNC2CCC23CCC(c2ccccc2)CC3)o1 (centres undefined),-6,1,1,-4
COc1ccccc1N(C)S(=O)(=O)c1ccc(C(=O)N(C)Cc2cccc(OC)c2OC)cc1,0,3,0,2
COc1cccc(CNC(=O)COC(=O)CNC(=O)c2ccc(-c3ccccc3)cc2)c1,8,-4,-17,47*
CCCCCCC/C=C(\C)[C@@H](O)[C@@H](C)C(=O)N1CCC[C@@H]1C(=O)O,0,-1,8,1
COc1cc(/C=N/NC(=O)C(Cc2c[nH]c3ccccc23)NC(=O)OCc2ccccc2)cc([N+](=O)[O-])c1O (centres undefined),-8,9.1*,41*,-7
Cn1c(N)c(C(=O)Nc2cccc(Cl)c2)c(=O)n(C)c1=O,-6,-5,-6,47*
Cc1ccc(NC(=O)CS(=O)CC(=O)Nc2ccccc2-c2ccc(C)o2)cc1 (centres undefined),-6,-9,-19,-2
Cc1ccc(-c2csc3ncnc(Oc4ccc5c(C)cc(=O)oc5c4)c23)cc1,-7,-53,-211,-6
CCn1nc(C(=O)OCC(=O)c2ccc(F)cc2)c2ccccc2c1=O,-2,-4,-4,4
CCOC(=O)c1c(NC(=O)CSc2nnc(-c3c[nH]c4ccccc34)n2CCOC)sc2c1CCCCC2,0,-1,5,-11
O=C(COc1ccc(F)cc1Cl)Nc1nnc(-c2ccc(F)c(F)c2)o1,-1,1,10,2
COc1ccc(N(C(C)C(=O)Nc2ccc(S(=O)(=O)N3CCCCC3)cc2)S(C)(=O)=O)cc1 (centres undefined),0,-1,4,-1
CCN(C(=O)c1ccc(S(=O)(=O)N2CCCC2)cc1)C1CCS(=O)(=O)C1 (centres undefined),-2,-2,2,0
Cc1nn(-c2ccc(Cl)cc2)c(Cl)c1/C=C(\C#N)C(N)=O,5,0,-3,49*
Cc1ccc(CSC(Nc2ccc(F)cc2)=C(C#N)C#N)cc1,6,6,21*,10
SMILES,GC-B act,ADAM17 inh,ADAM10 inh,GC-A act
O=C1c2ccccc2C(Nc2ccccc2)N1Cc1ccc2c(c1)OCO2 (centres undefined),-7,1,-3,62*
Cc1cccc2c(=O)n3c(cc12)-c1[nH]c2ccccc2c1CC3,35*,-145,i,38
CCCCNS(=O)(=O)c1ccc2nc(-c3cccnc3)cc(C(=O)NC3CCCC3)c2c1,3,-3,-4,-1
Cc1ccc(S(=O)(=O)c2nnn3c2nc(Nc2cccc(C)c2)c2ccccc23)cc1,50*,-3,-6,49*
Cc1[nH]c2ccccc2c1C(=O)C(=O)N1CCN(c2ccccc2Cl)CC1,-1,0,-3,4
COc1cccc(/C=N/NC(=O)CSc2ccccc2C)c1O,2,-2,-4,4
COc1ccc(COc2cc(-c3cccc(OC)c3)nc3ccc(N)cc23)cc1,53*,-193,i,56*
O=C(O)c1ccc(C2NCC(c3ccccc3Cl)c3c2[nH]c2ccccc32)cc1 (centres undefined),0,-24,-47,54*
CNC(=O)c1sc(-c2ccc(Cl)cc2)nc1C,1,-3,-6,46*
